Only some compounds are listed: those with a hit (about 4.1% of all), similar ones and a draw of the others.
PfHsp90 yeast 2: growth inhibition of PfHsp90-expressing yeast, primary screen, antimalarial PfHsp90 inhibitor project, S. cerevisiae, BacTiter-Glo luminescence, single point, set 2. hit rate 0.32% among 310,000. BacTiter-Glo ATP, 48 h; yeast lacking PDR1 and PDR3 efflux regulators. inhibition, % at 9.4 µM;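 active = every replicate shows inhibition above about 80%, whatever the replicate mean, limit read from the data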;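 also: 0% = DMSO neutral controls and 100% = 20 µM radicicol positive controls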
NALP3 yeast inh: NALP3 inflammasome inhibitors in reconstituted yeast, primary screen, luminescence, uHTS. Yeast reconstituted NLRP3/ASC/caspase-1, beta-gal luminescence, 24 h. inhibition, % at 10 µM. hit rate 0.39% among 330,000. AID 2825, 2010;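 active = inhibition of 50% or more; inactive = inhibition below 50%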;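 also: plate controls were induced DMSO wells for no effect and uninduced yeast grown without galactose for full effect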
tim10-1 inh: growth inhibitors of tim10-1 mutant yeast, primary screen, luminescence, uHTS | S. cerevisiae tim10-1 ts strain growth, BacTiter-Glo, 24 h | inhibition, % at 20 µM | hit rate 2.2% among 330,000;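 active = inhibition of at least 40%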;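 also: mutant grown at 25 °C; 0% = DMSO wells with yeast and 100% = wells holding no yeast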
NALP1 yeast inh: NALP1 inflammasome inhibitors in reconstituted yeast, colorimetric, S. cerevisiae, triplicate retest. AID 2071, 2009. hit rate 0.61% among 280,000. inhibition, % at 10 µM. S. cerevisiae NALP1/ASC/caspase-1 growth, X-gal OD620, 72 h; in the data active = inhibition mostly above about 24%, no sharp cut-off; inactive = mostly below about 32%
tim23-1 inh: growth inhibitors of tim23-1 mutant yeast, primary screen, luminescence, uHTS. S. cerevisiae tim23-1 growth, BacTiter-Glo luminescence, 24 h. inhibition, % at 20 µM. hit rate 1.3% among 330,000. AID 463212, 2010;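 active = growth inhibition of the mutant yeast at or above 50%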;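 also: temperature-sensitive mutant grown at 25 °C; plate controls were DMSO-treated mutant yeast for no effect and medium wells lacking yeast for full effect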
TIM10 inh: growth inhibitors of isogenic TIM10 control yeast, primary screen, counter-screen for tim10-1 yeast inhibitor project, luminescence, uHTS. S. cerevisiae TIM10 strain growth, BacTiter-Glo luminescence, 24 h. inhibition, % at 10 µM. hit rate 1.4% among 330,000;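 active = inhibition of 40% or more at the single tested concentration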;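 also: wild-type TIM10 isogenic control strain grown at permissive 25 °C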
tim10-1 confirm: growth inhibitors of tim10-1 mutant yeast, confirmation, single concentration, luminescence, S. cerevisiae | shares compounds with tim10-1 inh | S. cerevisiae tim10-1 ts strain growth, BacTiter-Glo, 24 h | inhibition, % at 20 µM | hit rate 56% among 7,400 | AID 463213, 2010;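 active = inhibition of yeast growth at or above a set limit in either of two repeat tests at 20 µM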;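 also: tim10-1 mutant grown at permissive 25 °C to find synthetic lethal compounds; 0% = DMSO yeast wells and 100% = medium wells without yeast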
The depositor's hits bear a star.

Screening CN1C(=O)/C(=C/c2cccc(Cl)c2)Sc2ccc(C(=O)N3CCCC3)cc21 returned NALP3 yeast inh 14.2, tim10-1 inh 51.9*, NALP1 yeast inh -1.3, tim23-1 inh 32.8, TIM10 inh 10.1 and tim10-1 confirm 9.8.
Cc1ccccc1-c1cccc([C@@H]2C[C@H]3[C@H](CON3C)CN2C(=O)CCc2ccccc2)c1 was read as PfHsp90 yeast 2 -7.9.
For Clc1cc(-c2ccccc2)nc(-c2ccccc2)n1 the results were PfHsp90 yeast 2 6.2, NALP3 yeast inh 12.4, tim10-1 inh 24.5, tim23-1 inh 26.0 and TIM10 inh 20.2.
`Cc1ccc(CC(=O)O/N=C(\N)c2cccc([N+](=O)[O-])c2)cc1` gave PfHsp90 yeast 2 -17.6, NALP3 yeast inh 6.6, tim10-1 inh 27.4, NALP1 yeast inh 19.7, tim23-1 inh 17.8 and TIM10 inh 16.3.
For O=C(CSCc1cccc(F)c1)N1CCN(c2ccccc2)CC1 the results were PfHsp90 yeast 2 -4.3, NALP3 yeast inh 23.5, tim10-1 inh 42.7*, NALP1 yeast inh 7.9, tim23-1 inh 23.4, TIM10 inh 11.3 and tim10-1 confirm 14.6.
Screening CC1(C)c2[nH]c3ccccc3c2C[C@@H]2C(=O)N(Cc3ccc(F)cc3)C(=O)N21 returned NALP3 yeast inh 13.1, tim10-1 inh 44.6*, tim23-1 inh 48.6, TIM10 inh 39.4 and tim10-1 confirm 22.5.
Screening CSc1nc(NNC=O)cc(Oc2ccc(NC(C)=O)cc2)n1 returned PfHsp90 yeast 2 -0.8, NALP3 yeast inh 8.0, tim10-1 inh -19.2, NALP1 yeast inh 18.6, tim23-1 inh -4.1 and TIM10 inh -9.7.
Screening CCc1ccc2oc(C(=O)N3CCN(c4ccccc4OC)CC3)cc(=O)c2c1 returned PfHsp90 yeast 2 6.4, NALP3 yeast inh 16.5, tim10-1 inh 48.3*, NALP1 yeast inh 4.4, tim23-1 inh 39.1, TIM10 inh 11.6 and tim10-1 confirm 17.7.
For Oc1ccc(/C=N/Nc2nccnc2Cl)cc1 the results were PfHsp90 yeast 2 -3.4, NALP3 yeast inh 4.2, tim10-1 inh 46.7*, NALP1 yeast inh 41.8, tim23-1 inh 34.7, TIM10 inh 30.4 and tim10-1 confirm 40.5*.
O=C(CN1C(=O)c2cccc([N+](=O)[O-])c2C1=O)OCC(=O)N1CCCCC1 was read as NALP3 yeast inh 5.8, tim10-1 inh -1.4, tim23-1 inh -3.4 and TIM10 inh 2.7.
For C/C(=N\NC(=O)C1CC1)c1ccc(OC(F)F)cc1 the results were PfHsp90 yeast 2 16.5, NALP3 yeast inh 23.8, tim10-1 inh 8.7, NALP1 yeast inh -6.8, tim23-1 inh 13.9 and TIM10 inh 1.7.
For CCOc1ccc(S(=O)(=O)N2CCN(CC(O)COc3cccc([N+](=O)[O-])c3)CC2)cc1 (stereo not drawn) the results were PfHsp90 yeast 2 -1.3, NALP3 yeast inh 3.4, tim10-1 inh 43.9*, NALP1 yeast inh -0.4, tim23-1 inh 19.5, TIM10 inh 28.0 and tim10-1 confirm 8.3.
COc1ccccc1/C(O)=C(\C#N)c1nc2ccccc2[nH]1 was read as PfHsp90 yeast 2 -28.0, NALP3 yeast inh 4.7, tim10-1 inh 22.4, NALP1 yeast inh 9.0, tim23-1 inh 0.9 and TIM10 inh 8.5.
For CCn1c(SCC(=O)N2CCCC2)nnc1-c1ccco1 the results were PfHsp90 yeast 2 -43.2, NALP3 yeast inh 18.5, tim10-1 inh -12.2, NALP1 yeast inh 9.1, tim23-1 inh 0.8 and TIM10 inh 11.6.
Screening CCOC(=O)c1c(-c2ccc3ccccc3c2)csc1NC(=O)CCCC(=O)O returned PfHsp90 yeast 2 -27.6, NALP3 yeast inh 13.9, tim10-1 inh 9.9, tim23-1 inh 15.6 and TIM10 inh -10.0.
COc1cccc(NC(=O)C(NCCc2ccc(S(N)(=O)=O)cc2)c2ccccc2)c1 (stereo not drawn) was read as PfHsp90 yeast 2 -2.4, NALP3 yeast inh 2.0, tim10-1 inh 18.2, NALP1 yeast inh 20.6, tim23-1 inh 11.5 and TIM10 inh -10.1.
Cc1cc(C)c2sc(NC(=O)c3ccc([N+](=O)[O-])o3)nc2c1 was read as PfHsp90 yeast 2 73.7, NALP3 yeast inh 8.8, tim10-1 inh 56.5*, NALP1 yeast inh -3.0, tim23-1 inh 24.3, TIM10 inh -0.6 and tim10-1 confirm 54.5*.
For COc1ccc(OC)c(S(=O)(=O)ON2C(=O)c3ccccc3C2=O)c1 the results were PfHsp90 yeast 2 -24.8, NALP3 yeast inh 11.4, tim10-1 inh 13.4, NALP1 yeast inh 6.1, tim23-1 inh 11.7 and TIM10 inh -0.6.
Screening O=C(NC(=S)Nc1ncc(Br)cc1Br)c1cncc(Br)c1 returned PfHsp90 yeast 2 6.1, NALP3 yeast inh 13.0, tim10-1 inh 40.4*, NALP1 yeast inh 16.4, tim23-1 inh 36.5, TIM10 inh 33.6 and tim10-1 confirm 22.0.
`O=C(CC1Sc2ccccc2NC1=O)NNc1cccc(Cl)c1Cl` (stereo not drawn) gave PfHsp90 yeast 2 -2.0.
O=S(=O)(Nc1ccccc1)c1ccc(-c2cnc(C3CC3)o2)cc1 was read as PfHsp90 yeast 2 20.5, NALP3 yeast inh 1.9, tim10-1 inh 45.5*, NALP1 yeast inh 21.0, tim23-1 inh 33.7, TIM10 inh 2.7 and tim10-1 confirm -38.3.
For Cn1c(=O)c(Sc2ccccc2)c(O)c2ccccc21 the results were PfHsp90 yeast 2 12.4, NALP3 yeast inh -13.2, tim10-1 inh -13.5, NALP1 yeast inh 19.4, tim23-1 inh 2.3 and TIM10 inh 2.1.
For CC1=CC(C)(C)Nc2ccc(OC(=O)c3cccnc3)cc21 the results were PfHsp90 yeast 2 11.5, NALP3 yeast inh 7.8, tim10-1 inh 40.4*, NALP1 yeast inh 22.8, tim23-1 inh 32.7, TIM10 inh 13.2 and tim10-1 confirm 24.6.
For Cc1ccc(S(=O)(=O)/C(C#N)=C/c2c[nH]c3ccccc23)cc1 the results were PfHsp90 yeast 2 -6.8, NALP3 yeast inh 8.8, tim10-1 inh 49.4*, NALP1 yeast inh -8.6, tim23-1 inh 34.8, TIM10 inh 29.8 and tim10-1 confirm 24.2.
Cc1cc(-c2[nH]nc3c2C(c2ccsc2)C(C#N)=C(N)O3)c(C)s1 (stereo not drawn) was read as PfHsp90 yeast 2 -15.2, NALP3 yeast inh 20.8, tim10-1 inh 46.8*, NALP1 yeast inh 0.5, tim23-1 inh 42.6, TIM10 inh 31.7 and tim10-1 confirm 44.3*.
